Hit rate of the full screen: of about 3,400 compounds, about 840 (25%) were called active. Not shown: some 11% with an inconclusive outcome. These entries were drawn from the full list. Results with a measured potency or affinity are listed apart. Unmarked numbers belong to inactive results.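 How the source made its calls: active means fitted half-maximal concentration of signal decrease at or below twice the sample's top tested concentration; inconclusive means flat curve between -70 and -30 percent, or poor fit; inactive means flat within 30 percent, signal rise, or potency above limit.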
Experiment: inhibitors of Toxoplasma growth in IFN-γ-primed HeLa – cell-based, ME49Luc, luciferase, 72 h, dose response (AID 1259418)
Details: T. gondii ME49Luc in IFN-y HeLa, active compounds read low, -100% = high-dose IFN-γ control wells; at 19.5 µM unless noted

Structure (SMILES)	max activity
COC(=O)C1CC23C=CNC4CCC5(c6ccccc6NC15C2C)C43 (stereo not drawn)	26.5% [at 10 µM]
COc1ccc(-c2nc3c(s2)CN(S(=O)(=O)c2ccc(F)cc2F)CC3)cc1	13% [at 5 µM]
COC(=O)c1cccc(NC(=O)Nc2ccc(-c3nc(-c4cc(C)ccc4C)co3)cc2)c1	11.4% [at 5 µM]
CCc1cc(C2CCCN2C(=O)Cn2nc(C(F)(F)F)cc2C)on1 (stereo not drawn)	-8.33% [at 5 µM]
Cc1ccccc1-c1nc(CN2CCN(C(=O)Nc3cccc(C)c3C)CC2)c(C)o1	-5.68% [at 2.6 µM]
COCCCNC(=O)Cn1c(=O)c(S(=O)(=O)c2ccccc2)cc2cc(C)ccc21	5.8% [at 2.6 µM]
Cc1ccc(NC(=O)Nc2ccc(-c3nc(-c4cccc(Br)c4)co3)cc2)cc1	18.1% [at 0.16 µM]
COc1ccc(NC(=O)N2CCc3nc(-c4ccccc4)sc3C2)c(OC)c1	19.6% [at 10 µM]
Cc1ccc(-c2ccc(OCCNC(=O)c3sc(-c4ccccc4)nc3C)nn2)cc1	10.9% [at 2.6 µM]
Cc1cc(C2CCCN2C(=O)c2cc(C(F)(F)F)nn2C)on1 (stereo not drawn)	8.24% [at 1.35 µM]
Cc1nc(-c2ccc(F)cc2)sc1-c1ccc(SCc2ccccn2)nn1	11.9%
Cc1ccc(-c2coc(-c3ccc(NC(=O)Cc4ccccc4C)cc3)n2)cc1	19%
Cc1ccccc1NC(=O)N1C[C@H]2C[C@H](C(=O)NC3CCC3)[C@@H](C1)O2	41.9%
COc1ccc(NC(=O)Nc2ccc(-c3nc(-c4ccc(C)cc4C)co3)cc2)cc1	-20.8% [at 0.16 µM]
COc1cc(OC)cc(C(=O)Nc2ccc(-c3nc(-c4cc(C)ccc4C)co3)cc2)c1	19.3% [at 0.16 µM]
COc1cc(NC(=O)Nc2ccc(-c3nc(-c4cc(C)ccc4C)co3)cc2)cc(OC)c1	6.94% [at 0.08 µM]
COc1ccc(C(=O)Nc2ccc(-c3nc(-c4ccc(C)cc4C)co3)cc2)cc1	25.2% [at 0.35 µM]
COc1ccc(-c2nc3c(s2)CN(S(=O)(=O)c2ccc(C(C)(C)C)cc2)CC3)cc1	5.19%
COc1ccc(-c2nc(Nc3ccccc3C)c3ccccc3n2)cc1	-9.66% [at 10 µM]
COc1ccc(CCNc2ncnc3c2cnn3-c2ccccc2)cc1OC	24.5% [at 5 µM]
CCSc1ccc2c(c1)N(CCCN1CCN(C)CC1)c1ccccc1S2	26.9%
CCOC(=O)Cc1ccc(NC(=O)Nc2ccc(-c3nc(-c4ccccc4)co3)cc2)cc1	9.92% [at 2.6 µM]
OC[C@@H]1[C@@H](c2ccc(-c3cccnc3)cc2)[C@@H]2CN(Cc3ccccn3)CCCCN12	-5.02% [at 1.2 µM]
OC[C@@H]1[C@@H](c2ccc(-c3cccc(F)c3)cc2)[C@@H]2CN(Cc3cncnc3)CCCCN12	12.9%

Structure (SMILES)	max activity
COc1cc(CN2C[C@@H]3N[C@H](C2)C3c2ccc(-c3ccc(C#N)cc3)cc2)cc(OC)c1 (stereo partly drawn)	27% [at 10 µM]
Fc1cccc(-c2ccc(C3[C@H]4CNC[C@@H]3N4Cc3ccccn3)cc2)c1 (stereo partly drawn)	18.9% [at 5 µM]
COc1cccc(-c2ccc(C3[C@H]4CNC[C@@H]3N4Cc3nccs3)cc2)c1 (stereo partly drawn)	51.8% [at 21 µM]
O=C(c1cccs1)N1CCC2(CC1)Nc1cc(F)ccc1-n1cccc12	9.34% [at 0.68 µM]
O=C(CCC1Nc2c3ccccc3nc(=S)n2C1=O)NCCN1CCC(Cc2ccccc2)CC1 (stereo not drawn)	54.5% [at 10 µM]
CCc1ccc2c(c1)cc(S(=O)(=O)c1ccccc1)c(=O)n2CC(=O)NCCCOC	8.62% [at 10 µM]
COCCN1CCc2nc(SCc3nc(-c4ccccc4OC)oc3C)[nH]c(=O)c2C1	14.3% [at 5 µM]
COc1cc(-c2noc(-c3nnn(Cc4nc(-c5ccccc5)oc4C)c3C)n2)ccc1OC(C)C	9.04% [at 0.16 µM]
CSc1cccc(NC(=O)N2CCc3nc(-c4ccc(C)cc4)sc3C2)c1	42.8% [at 10 µM]
O=C(Nc1ccc(-c2nc(-c3ccccc3)co2)cc1)c1ccccc1Cl	40%
Cn1nccc1C(=O)N1CCC2(CC1)Nc1cc(F)ccc1-n1cccc12	-9.01%
c1csc(-c2cc(NC3CCNCC3)nc3[nH]ccc23)n1	35.6% [at 5 µM]
COc1cc(Nc2nc(SCc3ccccc3Cl)nc3ccccc23)cc(OC)c1OC	11% [at 0.68 µM]
Fc1cccc(CSc2nc(Nc3ccc4c(c3)OCO4)c3ccccc3n2)c1	11.5%
Clc1ccc(CSc2nc(Nc3ccc4c(c3)OCO4)c3ccccc3n2)cc1	5.7% [at 2.6 µM]
Fc1ccc(Nc2nc(SCc3ccccc3F)nc3ccccc23)cc1	12.5%
CCc1ccc(-c2noc(-c3nnn(Cc4nc(-c5ccccc5)oc4C)c3C)n2)cc1	20.7%
Cc1ccc(NC(=O)Nc2ccc(-c3nc(-c4ccc(C)cc4C)co3)cc2)cc1	46.2%
Cc1ccccc1CNC1=NCCNC12CCN(S(=O)(=O)c1ccc(CC(C)C)cc1)CC2	13.3% [at 2.6 µM]
Cc1ccc(CNC2=NCCNC23CCN(S(=O)(=O)c2ccc(CC(C)C)cc2)CC3)cc1	13.1% [at 10 µM]
CC(C)Cc1ccc(S(=O)(=O)N2CCC3(CC2)NCCN=C3NCc2cc(F)cc(F)c2)cc1	20.3%
COc1ccc(NC(=O)N2CCc3nc(-c4ccccc4)sc3C2)cc1OC	-8.38% [at 0.35 µM]
Cc1nc(OCC(=O)Nc2ccc(Br)cc2)c2ccccc2n1	28% [at 1.35 µM]
Cc1ccc(C)c(NC(=O)COc2nc(C)nc3ccccc23)c1	15.8% [at 10 µM]

— PubChem BioAssay AID1259418 (Broad Institute, 2018)
